We go through 40 compounds from PubChem BioAssay (NCI).

The panel holds about 83,000 compounds, 20% with a hit somewhere; the sample as a whole holds those more often.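 48-hour exposure, single concentration, 96-well plates; percent growth endpoint where 0 means no net growth. Active: below 10.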 A number with no mark means an inactive call. The source made the active and inactive calls.

In this assay the test system is OVCAR-8 ovarian. Kind of assay: NCI-60 one-dose screen, 48 h (100 = growth as untreated, 0 = no growth, -100 = all killed). Conditions: 10 µM unless noted. The method, then:
Growth inhibition of the OVCAR-8 human tumor cell line is measured as a screen for anti-cancer activity. Cells are grown in 96 well plates and exposed to the test compound for 48 hours. Compounds are tested at a single concentration, which is 10^-5 M for most compounds. The reported endpoint is percent growth (GI% or GIPRCNT), where numbers from 0 - 100% represent growth inhibition, and numbers from -100% - 0 represent cell death. For example, a value of 40 represents 60% growth inhibition. A value of 0 means no net growth occurred over the course of the experiment. A value of -40 indicates 40% of cells at the beginning of the experiment died by the end of the experiment. A value of -100 means all cells are dead at the end of the experiment.
NCI-60 Human Tumor Cell Lines Screen was performed using the standard one-dose NCI protocol, which is described in more detail at https://dtp.cancer.gov/discovery_development/nci-60/default.htm.
Compounds with GIPRCNT values below 10 were considered active. Activity score was based on GIPRCNT using the following formula: […]
Score is 0 for GIPRCNT values of 100 or above, 50 for GIPRCNT values of 0, and 100 for GIPRCNT values of -100.
On to `Cc1cc(=O)n(C(=S)Nc2ccc(Cl)cc2)c2cc(O)ccc12`, for which the growth was 101%.

For the compound `O=S(Nc1ccccc1)c1ccc(Cl)cc1` (stereo not given), the growth is 100%.

Consider `Cn1cc(-c2nonc2-c2c[nH]c3ccccc23)c2cc(Br)ccc21`, for which the growth was 45%.

With `CC(C)c1ccc2c(c1)CC[C@H]1[C@](C)(C(=O)OCC#CCN3CCCC3)CCC[C@]21C`, the growth was 89%.

As to `C[C@H]1[C@H](C)CC[C@]2(C(=O)NCCNCCN)CC[C@]3(C)C(=CC[C@@H]4[C@@]5(C)CCC(=O)C(C)(C)[C@@H]5CC[C@]43C)[C@H]12`, the growth is 33.6%.

With `Cc1c2cnccc2c(C)c2c1c1cc(CO)ccc1n2C`, the growth is -13.8% (active).

As for `COc1cc(-c2cc(-c3ccc(Nc4nc(Nc5ccc(Cl)cc5)nc(Nc5ccc(Cl)cc5)n4)cc3)no2)cc(OC)c1OC`, the growth is 76.4%.

Turning to `CN1CCN(Cc2ccc(NC(=O)c3cncc(C#Cc4cnc(N)cc4C#N)c3)cc2C(F)(F)F)CC1`, the growth is 22.6%.

Consider `Nc1nc(N(Cc2ccccc2)c2ccccc2)c2cn[nH]c2n1`, for which the growth was 80.3%.

Turning to `Cc1cc(O)c(=O)cc2c1C[C@H]1CC(C)(C)/C=C/C[C@]3(C)Oc4cc(=O)c(O)cc(C)c4C[C@H]3C[C@H](O)[C@@]1(C)O2`, the growth is 5.84% (active).

Consider `Nc1nc(C(=O)N/N=C/c2ccc(F)cc2)nn1-c1ccc(S(N)(=O)=O)cc1`, for which the growth was 97.5%.

With `N#Cc1c(-c2cccc(Cl)c2)cc(-c2cccnc2)[nH]c1=O`, the growth was 98.1%.

Regarding `CCOC(=O)c1nnn(-c2no[n+]([O-])c2-c2ccc(OC)cc2)c1COc1cccc2cccnc12`, the growth is 0.67% (active).

With `COc1ccc(C(c2cc(OC)c(OC)c(OC)c2)N2CCCCC2)cc1` (stereo not given), the growth is 50.1%.

In the case of `CN1CC(c2ccc(Br)cc2)C(C(=O)c2ccc(Br)cc2)C12C(=O)Nc1ccccc12` (stereo not given), the growth was 83.8%.

`COC1/C=C/OC2(C)Oc3c(C)c(O)c4c(O)c(c(/C=N/N(c5ccccc5)c5ccccc5)c(O)c4c3C2=O)NC(=O)C(C)=C/C=C/C(C)C(O)C(C)C(O)C(C)C(OC(C)=O)C1C` (stereo not given): the growth is 63.3%.

Consider `Fc1ccc2[nH]cc(-c3nc(-c4c[nH]c5c(Cl)nccc45)cs3)c2c1`, for which the growth was 52%.

As to `C=C1SC(=Nc2ccccc2Cl)N(C(=O)c2sc3ccccc3c2Cl)C1(C)C`, the growth is 61.4%.

Regarding `CC/C(=C(/c1ccc(O)cc1)c1ccc(OCCN2CCCCC2)cc1)c1ccc(OC)cc1`, the growth is 91.5%.

Regarding `C[N+]1=C(/C=C/c2ccccc2Cl)C(C)(C)c2ccccc21`, the growth is 90.8%.

In the case of `O=C1Nc2ccc(Cl)cc2/C1=C/c1ccc[nH]1`, the growth was 102%.

Take `CC(=O)O[C@H]1CC[C@]2(C)[C@H]3CC=C4[C@@H]5CC(C)(C)CC[C@]5(C(=O)N5CCN(CCC#N)CC5)CC[C@@]4(C)[C@]3(C)CC[C@H]2C1(C)C`: the growth is 29.6%.

With `COc1ccc(-c2nc(SCC(=O)Nc3nc4ccc(C)cc4s3)[nH]c(=O)c2C#N)cc1OC`, the growth was 101%.

For `O=C(O)CCCCCCCCCCN1C(=O)/C(=C2/C(=O)N(CC(=O)O)c3ccc(Br)cc32)SC1=S`, the growth was 65.9%.

In the case of `CCN(CCNc1ccc(C)c2sc3cc(Cl)ccc3c(=O)c12)CC(C)(C)O`, the growth was 85.5%.

Regarding `COc1cc(N2C(=O)[C@H](Cl)C2c2ccc(SC)cc2)cc(OC)c1OC` (stereo not given in full), the growth is 8.62% (active).

With `COc1ccc2c(c1)oc1c(C)c3c(c(C)c12)C(=O)N(CCOS(C)(=O)=O)C3=O`, the growth was 103%.

Regarding `COC(=O)c1c(C)nc(C)c2c1C(=O)C=C(NCc1ccccc1)C2=O`, the growth was 97.8%.

As to `CC1=Nc2cnc(Nc3ccc(N4CCCCC4)cc3)nc2Nc2ccccc21`, the growth is 77.2%.

For `C=C(C)[C@@H]1CC[C@]2(C(=O)Nc3ccccn3)CC[C@]3(C)[C@H](CC[C@@H]4[C@@]5(C)CCCNC(C)(C)[C@@H]5CC[C@]43C)[C@@H]12`, the growth is 12.4%.

Turning to `CCOC(=O)c1c(NC(=O)c2ccccc2)sc2c3c(ccc12)OCN(C)C3`, the growth was 28.5%.

With `Cn1c(C#N)ccc1-c1ccc(F)c(NC(=O)c2ccc(F)cc2)c1`, the growth is 95.4%.

On to `O=C(NCCN1CCOCC1)OCc1ccc2c(Cl)cc(Cl)c(O)c2n1`, for which the growth is 49.2%.

As to `Cc1c(O)cc(-c2cnc(N/N=C/c3ccccc3)s2)c(O)c1C`, the growth is 84.4%.

In the case of `Cc1ccc(O)c(NC(=O)c2cccc(Nc3ccnc(C(F)(F)F)c3)c2)c1`, the growth is 73.2%.

Turning to `O=C(Nc1cccnc1Nc1ccccc1)c1cn(Cc2cccc(Oc3ccccc3)c2)nn1`, the growth was 71.4%.

As for `N#Cc1c(-c2ccc(Cl)cc2)nc(NN=Cc2ccc[nH]2)nc1N1CCOCC1`, the growth is 85.1%.

On to `Cc1ccc(Cc2cnc(NC(=O)/C=C/c3ccc(C)o3)s2)cc1`, for which the growth is 62%.

For `N#Cc1ccc(/C=C/c2cn(-c3ccccc3)nc2-c2cccc([N+](=O)[O-])c2)cc1`, the growth was 44.1%.

Take `N[C@@H]1CCC[C@H]1NCCCCN1C(=O)c2cccc3cc([N+](=O)[O-])cc(c23)C1=O`: the growth was 32.5%.
